From the supplement of paper PMC10849652
Of roughly 7,900 targets only a part is listed; those with a hit were picked by preference. About 0.6% of all pairs of compound and target were hits.

Tests used:
Assay in all cases: log2 fold change, soluble protein after heating vs DMSO (PISA); higher = thermal stabilisation; K562 cells, 10 uM, 30 min; active = over 0.2 and 3.5 SD of the protein, either way, in both replicates (recomputed)
saracatinib = compound: CN1CCN(CCOc2cc(OC3CCOCC3)c3c(Nc4c(Cl)ccc5c4OCO5)ncnc3c2)CC1 [saracatinib]
Outline: (§1)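 K562 cells at 2×10^6 cells/mL were treated with 10 μM compound for 30 min. Aliquots were heated for 3 min across 48°C-58°C, pooled, and extracted in PBS with 0.5% NP-40 at 4°C; soluble protein was the supernatant after 21,000xg for 90 min. Soluble protein was quantified by TMTpro 16plex LC-MS/MS with channel sums equalised, and reported as log2 fold change in thermal stability against DMSO controls, with values from duplicates.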

defactinib = compound: CNC(=O)c1ccc(Nc2ncc(C(F)(F)F)c(NCc3nccnc3N(C)S(C)(=O)=O)n2)cc1 [defactinib]
Outline: as §1

rucaparib = compound: CNCc1ccc(-c2[nH]c3cc(F)cc4c3c2CCNC4=O)cc1 [rucaparib]
Outline: as §1

[1] = compound: CNc1nc(-c2ccc3c(N)n[nH]c3c2)cc(N2C[C@@H](C(=O)NC3CCCCC3)CC[C@H]2C)n1
Outline: as §1

encorafenib = compound: COC(=O)N[C@@H](C)CNc1nccc(-c2cn(C(C)C)nc2-c2cc(Cl)cc(NS(C)(=O)=O)c2F)n1 [encorafenib]
Outline: as §1

[2] = compound: COC(=O)[C@H](CCSC)NC(=O)C1=C(C=C(C=C1)NC[C@H](CS)N)C2=CC=CC=C2
Outline: as §1

Tubastatin A = compound: CN1CCc2c(c3ccccc3n2Cc2ccc(C(=O)NO)cc2)C1 [Tubastatin A]
Outline: as §1

alvocidib = compound: CN1CC[C@H](c2c(O)cc(O)c3c(=O)cc(-c4ccccc4Cl)oc23)[C@H](O)C1 [alvocidib]
Outline: as §1

[3] = compound: CNC(=O)C1=CC=CC=C1NC2=NC(=NC=C2Cl)NC3=C(C=C(C=C3)N4CCOCC4)OC
Outline: as §1

sotrastaurin = compound: CN1CCN(c2nc(C3=C(c4c[nH]c5ccccc45)C(=O)NC3=O)c3ccccc3n2)CC1 [sotrastaurin]
Outline: as §1

Measured: log2 fold change

PAN2 (UniProt Q504Q3)
active: rucaparib -0.656
inactive: saracatinib 0.113 | defactinib 0.001 | [1] -0.048 | encorafenib 0.073 | [2] -0.045

PIAS4 (UniProt Q8N2W9)
inactive: saracatinib -0.207 | Tubastatin A -0.057 | [1] -0.043

PCNX1 (UniProt Q96RV3)
UniProt Q96RV3, sequence (Q96RV3 whole entry, looked up): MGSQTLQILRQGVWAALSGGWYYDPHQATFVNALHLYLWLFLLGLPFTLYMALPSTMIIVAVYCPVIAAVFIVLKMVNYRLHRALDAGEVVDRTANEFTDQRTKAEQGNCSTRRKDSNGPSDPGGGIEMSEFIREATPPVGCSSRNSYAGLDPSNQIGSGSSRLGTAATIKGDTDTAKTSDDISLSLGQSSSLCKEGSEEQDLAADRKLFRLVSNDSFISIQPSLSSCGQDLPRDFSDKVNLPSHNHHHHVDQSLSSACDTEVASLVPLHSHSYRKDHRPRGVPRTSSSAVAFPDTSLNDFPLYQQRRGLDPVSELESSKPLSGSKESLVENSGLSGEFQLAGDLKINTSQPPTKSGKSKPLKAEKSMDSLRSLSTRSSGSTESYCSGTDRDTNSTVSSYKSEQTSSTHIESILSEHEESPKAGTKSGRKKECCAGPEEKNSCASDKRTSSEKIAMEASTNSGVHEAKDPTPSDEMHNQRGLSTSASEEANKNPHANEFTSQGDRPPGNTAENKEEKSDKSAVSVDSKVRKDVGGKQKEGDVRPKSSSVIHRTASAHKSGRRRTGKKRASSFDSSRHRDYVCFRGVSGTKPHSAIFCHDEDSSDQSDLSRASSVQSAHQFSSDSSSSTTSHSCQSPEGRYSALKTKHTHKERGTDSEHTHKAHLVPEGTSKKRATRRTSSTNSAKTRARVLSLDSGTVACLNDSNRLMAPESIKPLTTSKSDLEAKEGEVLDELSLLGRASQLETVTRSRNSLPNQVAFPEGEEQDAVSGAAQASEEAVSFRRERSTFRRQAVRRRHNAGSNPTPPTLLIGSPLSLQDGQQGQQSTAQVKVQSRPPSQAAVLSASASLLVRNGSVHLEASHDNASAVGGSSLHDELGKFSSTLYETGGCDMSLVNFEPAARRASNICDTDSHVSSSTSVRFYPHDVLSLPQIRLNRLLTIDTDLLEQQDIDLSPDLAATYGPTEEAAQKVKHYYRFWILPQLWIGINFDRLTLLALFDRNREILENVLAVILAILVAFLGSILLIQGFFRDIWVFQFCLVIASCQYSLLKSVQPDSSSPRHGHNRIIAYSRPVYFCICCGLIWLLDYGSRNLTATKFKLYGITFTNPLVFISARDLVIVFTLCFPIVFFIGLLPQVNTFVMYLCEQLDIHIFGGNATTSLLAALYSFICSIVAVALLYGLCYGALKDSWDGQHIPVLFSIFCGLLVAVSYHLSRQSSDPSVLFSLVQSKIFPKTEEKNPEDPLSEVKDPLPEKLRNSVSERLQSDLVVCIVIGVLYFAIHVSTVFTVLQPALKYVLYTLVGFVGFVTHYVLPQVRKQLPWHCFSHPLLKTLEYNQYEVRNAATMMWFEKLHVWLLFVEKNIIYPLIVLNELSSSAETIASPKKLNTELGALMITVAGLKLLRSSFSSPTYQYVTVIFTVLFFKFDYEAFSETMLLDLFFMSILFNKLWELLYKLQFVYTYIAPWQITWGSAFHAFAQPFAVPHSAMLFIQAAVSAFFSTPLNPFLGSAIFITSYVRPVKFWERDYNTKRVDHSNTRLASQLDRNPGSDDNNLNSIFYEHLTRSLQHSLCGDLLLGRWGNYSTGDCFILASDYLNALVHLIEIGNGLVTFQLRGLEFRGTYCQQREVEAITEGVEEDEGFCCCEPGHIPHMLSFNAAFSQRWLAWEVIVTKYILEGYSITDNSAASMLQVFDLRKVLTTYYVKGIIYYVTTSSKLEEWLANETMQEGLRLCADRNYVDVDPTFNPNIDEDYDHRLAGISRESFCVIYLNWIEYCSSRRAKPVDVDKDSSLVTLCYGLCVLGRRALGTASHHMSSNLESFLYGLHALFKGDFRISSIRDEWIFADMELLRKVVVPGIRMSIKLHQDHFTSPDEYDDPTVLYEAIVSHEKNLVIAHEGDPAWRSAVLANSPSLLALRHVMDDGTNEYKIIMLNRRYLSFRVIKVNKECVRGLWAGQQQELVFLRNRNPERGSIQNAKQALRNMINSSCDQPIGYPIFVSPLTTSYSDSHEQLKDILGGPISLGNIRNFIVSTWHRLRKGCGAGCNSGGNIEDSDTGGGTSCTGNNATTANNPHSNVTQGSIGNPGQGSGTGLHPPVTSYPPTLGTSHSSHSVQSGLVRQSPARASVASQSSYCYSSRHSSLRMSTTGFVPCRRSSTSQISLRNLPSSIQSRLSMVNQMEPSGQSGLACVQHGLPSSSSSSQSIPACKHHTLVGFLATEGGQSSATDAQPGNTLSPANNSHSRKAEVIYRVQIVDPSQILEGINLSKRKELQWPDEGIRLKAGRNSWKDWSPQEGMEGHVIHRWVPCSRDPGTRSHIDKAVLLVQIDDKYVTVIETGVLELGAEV
inactive: Tubastatin A -0.041 | defactinib 0.027 | rucaparib -0.123 | encorafenib 0.085 | [2] -0.039

PKN2 (UniProt Q16513)
inactive: saracatinib -0.059 | alvocidib -0.159 | Tubastatin A 0.025 | [3] 0.037 | defactinib -0.099 | rucaparib -0.039 | [1] -0.037 | encorafenib 0.024 | [2] -0.05

PSD3 (UniProt Q9NYI0)
inactive: alvocidib -0.054 | defactinib -0.004 | rucaparib -0.03 | encorafenib 0.003 | [2] -0.019

PSMD8 (UniProt K7EK21)
inactive: alvocidib 0.25

PSMA3 (UniProt H0YJ03)
inactive: saracatinib -0.185 | alvocidib 0.073 | Tubastatin A 0.314 | defactinib -0.023 | rucaparib 0.151 | [1] 0.067 | encorafenib -0.142 | [2] 0.087

PUM1 (UniProt Q14671)
UniProt Q14671, sequence (Q14671 whole entry, looked up): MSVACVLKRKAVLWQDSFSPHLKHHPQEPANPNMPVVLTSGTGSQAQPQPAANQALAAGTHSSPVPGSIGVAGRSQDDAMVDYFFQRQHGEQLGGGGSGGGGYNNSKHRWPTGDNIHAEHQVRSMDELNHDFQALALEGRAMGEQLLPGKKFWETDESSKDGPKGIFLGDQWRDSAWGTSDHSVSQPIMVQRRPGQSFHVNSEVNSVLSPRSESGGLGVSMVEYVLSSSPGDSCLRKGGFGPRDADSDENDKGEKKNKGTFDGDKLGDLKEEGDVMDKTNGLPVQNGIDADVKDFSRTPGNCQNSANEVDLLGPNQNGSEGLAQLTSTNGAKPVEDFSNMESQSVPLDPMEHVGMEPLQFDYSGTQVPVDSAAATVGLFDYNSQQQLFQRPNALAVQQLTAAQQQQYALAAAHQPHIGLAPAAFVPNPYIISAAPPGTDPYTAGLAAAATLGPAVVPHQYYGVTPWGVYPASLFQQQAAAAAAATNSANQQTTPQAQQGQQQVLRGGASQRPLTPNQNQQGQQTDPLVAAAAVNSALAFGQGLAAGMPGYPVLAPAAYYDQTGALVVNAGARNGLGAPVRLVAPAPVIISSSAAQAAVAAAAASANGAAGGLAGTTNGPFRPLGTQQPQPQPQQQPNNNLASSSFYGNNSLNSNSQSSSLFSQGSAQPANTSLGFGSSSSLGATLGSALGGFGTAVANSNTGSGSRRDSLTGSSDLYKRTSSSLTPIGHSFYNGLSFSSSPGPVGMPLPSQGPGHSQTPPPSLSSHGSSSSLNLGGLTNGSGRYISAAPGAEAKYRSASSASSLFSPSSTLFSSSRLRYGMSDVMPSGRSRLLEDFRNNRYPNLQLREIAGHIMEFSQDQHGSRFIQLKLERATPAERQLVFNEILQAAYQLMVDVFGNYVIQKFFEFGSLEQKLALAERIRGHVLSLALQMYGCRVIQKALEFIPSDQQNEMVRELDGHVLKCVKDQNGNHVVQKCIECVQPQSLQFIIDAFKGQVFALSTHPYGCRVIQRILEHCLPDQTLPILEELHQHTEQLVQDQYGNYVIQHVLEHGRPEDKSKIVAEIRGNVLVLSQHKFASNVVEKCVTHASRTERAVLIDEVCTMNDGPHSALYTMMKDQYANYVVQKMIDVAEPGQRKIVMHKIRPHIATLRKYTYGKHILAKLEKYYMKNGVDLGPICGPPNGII
inactive: saracatinib -0.155 | alvocidib -0.083 | Tubastatin A 0 | [3] -0.348 | [1] -0.232

PRKX (UniProt P51817)
inactive: [3] -0.139

PKM isoform 2 (UniProt P14618)
inactive: saracatinib 0.202 | sotrastaurin -0.133 | Tubastatin A -0.052 | defactinib -0.045 | rucaparib 0.125 | [1] -0.063 | encorafenib -0.09 | [2] -0.081

PDE4DIP (UniProt E9PS60)
inactive: alvocidib 0.095 | [3] -0.196 | defactinib 0.095 | rucaparib 0.172 | encorafenib 0.125 | [2] 0.032

PSMB9 (UniProt P28065)
inactive: sotrastaurin 0.074 | alvocidib 0.071 | [3] 0.062 | defactinib -0.008 | rucaparib 0.296 | encorafenib -0.22 | [2] 0.094

PRKD3 (UniProt O94806)
inactive: saracatinib 0.023 | sotrastaurin -0.31 | alvocidib 0.066 | [3] -0.335 | defactinib -0.068 | [1] 0.002 | [2] -0.058

PPP2R5C isoform 2 (UniProt Q13362)
inactive: [3] -0.017 | rucaparib -0.063 | encorafenib 0.003

PHC3 isoform 7 (UniProt Q8NDX5)
UniProt Q8NDX5, sequence (Q8NDX5 whole entry, looked up): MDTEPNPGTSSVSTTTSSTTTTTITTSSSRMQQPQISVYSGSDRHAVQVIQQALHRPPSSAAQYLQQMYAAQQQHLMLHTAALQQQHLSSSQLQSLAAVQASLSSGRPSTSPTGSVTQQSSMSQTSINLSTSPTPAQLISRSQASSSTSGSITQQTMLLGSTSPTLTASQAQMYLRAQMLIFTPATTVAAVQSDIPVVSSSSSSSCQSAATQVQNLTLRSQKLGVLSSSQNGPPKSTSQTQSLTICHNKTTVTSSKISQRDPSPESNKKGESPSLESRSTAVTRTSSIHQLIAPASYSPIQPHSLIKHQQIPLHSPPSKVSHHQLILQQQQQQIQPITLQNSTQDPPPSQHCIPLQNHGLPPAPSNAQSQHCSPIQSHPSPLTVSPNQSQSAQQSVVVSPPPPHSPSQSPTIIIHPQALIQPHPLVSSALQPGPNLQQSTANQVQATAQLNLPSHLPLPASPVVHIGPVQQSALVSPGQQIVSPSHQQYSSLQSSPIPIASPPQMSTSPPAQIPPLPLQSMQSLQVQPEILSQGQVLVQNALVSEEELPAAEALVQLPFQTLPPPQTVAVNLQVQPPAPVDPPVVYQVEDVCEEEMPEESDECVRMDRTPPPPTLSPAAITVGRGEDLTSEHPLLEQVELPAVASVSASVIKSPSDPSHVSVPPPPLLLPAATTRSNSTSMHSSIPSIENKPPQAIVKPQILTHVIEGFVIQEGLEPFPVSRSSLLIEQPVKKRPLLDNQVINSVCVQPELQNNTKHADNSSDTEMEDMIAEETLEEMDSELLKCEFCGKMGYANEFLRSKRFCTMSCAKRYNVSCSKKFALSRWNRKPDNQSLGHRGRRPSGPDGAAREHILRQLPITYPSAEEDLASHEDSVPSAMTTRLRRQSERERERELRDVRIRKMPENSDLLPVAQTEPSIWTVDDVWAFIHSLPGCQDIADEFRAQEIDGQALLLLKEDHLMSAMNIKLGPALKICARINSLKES
inactive: sotrastaurin -0.071 | alvocidib -0.057 | [3] -0.007 | rucaparib -0.276 | encorafenib 0.154

PSMA3 (UniProt G3V4X5)
inactive: defactinib 0.061 | [2] -0.208

PTP4A3 (UniProt O75365)
active: defactinib -1.14
inactive: [2] -0.029

PIGH (UniProt Q14442)
active: Tubastatin A -0.274
inactive: saracatinib -0.099 | alvocidib 0.022 | [3] 0.012 | defactinib 0.005 | rucaparib 0.037 | [1] 0.025 | encorafenib -0.068 | [2] -0.001

PSMC1 (UniProt G3V4X1)
inactive: alvocidib 0.031 | [3] -0.011

PRR14L (UniProt Q5THK1)
inactive: alvocidib 0.016 | Tubastatin A 0.053 | defactinib 0.286 | [2] 0.125

PPP2R5B (UniProt Q15173)
UniProt Q15173, sequence (Q15173 whole entry, looked up): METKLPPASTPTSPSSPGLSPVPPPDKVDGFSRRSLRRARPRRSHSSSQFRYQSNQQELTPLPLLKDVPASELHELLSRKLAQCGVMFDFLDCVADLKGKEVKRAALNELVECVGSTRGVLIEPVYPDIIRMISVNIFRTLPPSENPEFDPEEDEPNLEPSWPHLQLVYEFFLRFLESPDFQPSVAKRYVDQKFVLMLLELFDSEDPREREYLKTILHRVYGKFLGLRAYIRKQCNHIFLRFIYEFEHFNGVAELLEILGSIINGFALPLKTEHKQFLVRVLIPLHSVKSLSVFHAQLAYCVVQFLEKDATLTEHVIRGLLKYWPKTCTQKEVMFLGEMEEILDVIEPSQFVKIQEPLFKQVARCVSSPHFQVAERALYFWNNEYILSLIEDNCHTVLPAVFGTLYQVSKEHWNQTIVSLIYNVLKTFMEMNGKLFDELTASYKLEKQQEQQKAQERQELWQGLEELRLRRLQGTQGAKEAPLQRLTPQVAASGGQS
inactive: saracatinib -0.161 | [3] -0.064 | defactinib 0.051 | rucaparib -0.015 | [1] -0.043 | encorafenib 0.07 | [2] -0.135
